From PubChem BioAssay (Tox21)
Where “and” joins values, the source holds several entries; their conditions need not be identical. Identical values can stand only once. Records with an inconclusive call do not appear. The source holds several records for some structures; these can differ, active in one and inactive in another. Calls of active or inactive are those of the source. Unless noted, calls follow the shape of the dose curve; as a rule, active = well fitted curve in the direction sought with a large enough effect in the repeat runs; inconclusive = weak or mixed curves; inactive = no such curve, though single readings can be large; an effect the other way counts as inactive or inconclusive.

How the values were obtained:
[1] = qHTS assay to identify small molecule antagonists of the androgen receptor (AR) signaling pathway using the MDA cell line in the presence of 0.5 nM R1881 - cell viability counter screen (AID 1259242); settings: MDA-kb2 viability, CellTiter-Fluor protease fluorescence, 16 h; series mostly up to 92.4 µM; also: nearly all actives have a fitted effect of over 45% in size
Summary of the method: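 Viability of MDA-kb2 cells was multiplexed with the luciferase AR readout; after 16 hr with compounds and R1881 at 0.5 nM final, CellTiter-Fluor fluorescence was recorded.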

[2] = qHTS assay to identify small molecule phospholipidosis (PLD) inducers (AID 1259344; active = well fitted curve in the direction sought with a large enough effect; an effect the other way counts as inactive or inconclusive); settings: HepG2 phospholipidosis, LipidTOX Red imaging, 24 h; series mostly up to 38.3 µM
Summary of the method: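 Quantitative HTS in HepG2: compound plus LipidTOX Red dye for 24 h, paraformaldehyde fixation with Hoechst 33342, widefield high-content imaging; amiodarone as positive and DMSO as negative control.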

[3] = qHTS assay to identify small molecule HDAC inhibitors (AID 1259364); settings: HCT-116 HDAC-Glo I/II luminescence, 2 h; series mostly up to 92.4 µM;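 also: wild-type HCT-116 cells with endogenous class I/II HDAC activity; top concentration of the series differs between compounds; nearly all actives have a fitted effect of over 45% in size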
Summary of the method: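 Read-out: luminescence of HDAC-Glo I/II reagent, 30 min RT, reflecting class I/II deacetylase activity in whole HCT-116 cells pre-exposed 2 h to DMSO-dissolved compounds.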

[4] = qHTS assay to identify small molecule HDAC inhibitors - cell viability counter screen (AID 1259365); settings: HCT-116 viability, CellTiter-Glo ATP luminescence, 2 h; series mostly up to 92.4 µM; also: nearly all actives have a fitted effect of over 50% in size; also: potency is read from the fitted curve at half-maximal effect
Summary of the method: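 Cytotoxicity was gauged in wild-type HCT-116 cells after a brief 2hr treatment with DMSO-dissolved compounds at 37C and 5% CO2, using CellTiter-Glo luminescence developed for 30min at room temperature.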

[5] = qHTS assay to identify small molecule antagonists of the sonic hedgehog signaling (Shh) pathway - cell viability counter screen (AID 1259367); settings: NIH/3T3 Gli1-Luc viability, CellTiter-Fluor, 24 h; series mostly up to 92.4 µM; also: nearly all actives have a fitted effect of over 55% in size; also: potency is read from the fitted curve at half-maximal effect
Summary of the method: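 Seed 3T3 Gli1-Luc cells at 2,000 per well; incubate 4 hr; add compound in DMSO, then conditioned medium; incubate at 37C with 5% CO2; add CellTiter-Fluor after 23 hr; read fluorescence 1 hr later.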

[6] = qHTS assay to identify small molecule agonists of the sonic hedgehog signaling (Shh) pathway (AID 1259368; calls by dose curve;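 also: NIH/3T3-derived 3T3Gli1-Luc cells carrying a stable Gli1-driven firefly luciferase reporter; nearly all actives have a fitted effect of over 15% in size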); settings: NIH/3T3 Gli1-Luc reporter, luciferase, 24 h; series mostly up to 92.4 µM
Summary of the method: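 A Gli1 transcriptional response element controlled firefly luciferase in 3T3Gli1-Luc cells. Compounds and a positive control were added 4 hr after plating, and cells were incubated a further 24 hr at 37 C before luminescence detection.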

[7] = qHTS assay to identify small molecule agonists of the androgen receptor (AR) signaling pathway in the presence of an antagonist - cell viability counter screen (AID 1259379); settings: MDA-kb2 viability, CellTiter-Fluor, 16 h; series mostly up to 92.4 µM;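 also: MDA-kb2 human breast cancer cells carrying an MMTV luciferase reporter; nearly all actives have a fitted effect of over 25% in size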
Summary of the method: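 Seed MDA-kb2 at 3,000 cells/well; incubate 5 hr, 37C, 0% CO2. Add nilutamide to 3.0uM final, then pin compounds at 15 concentrations. Incubate 16 hr. Add CellTiter-Fluor at 15 hr, read fluorescence after 1 hr.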

[8] = target: Androgen receptor (Homo sapiens) (UniProt P10275); assay: qHTS assay to identify small molecule agonists of the androgen receptor (AR) signaling pathway in the presence of an antagonist (AID 1259381; calls by dose curve; also: nearly all actives have a fitted effect of over 15% in size); settings: MDA-kb2 MMTV-luciferase, AR agonist + nilutamide, 16 h; series mostly up to 92.4 µM
Sequence of Androgen receptor (Homo sapiens) (P10275 whole entry, looked up): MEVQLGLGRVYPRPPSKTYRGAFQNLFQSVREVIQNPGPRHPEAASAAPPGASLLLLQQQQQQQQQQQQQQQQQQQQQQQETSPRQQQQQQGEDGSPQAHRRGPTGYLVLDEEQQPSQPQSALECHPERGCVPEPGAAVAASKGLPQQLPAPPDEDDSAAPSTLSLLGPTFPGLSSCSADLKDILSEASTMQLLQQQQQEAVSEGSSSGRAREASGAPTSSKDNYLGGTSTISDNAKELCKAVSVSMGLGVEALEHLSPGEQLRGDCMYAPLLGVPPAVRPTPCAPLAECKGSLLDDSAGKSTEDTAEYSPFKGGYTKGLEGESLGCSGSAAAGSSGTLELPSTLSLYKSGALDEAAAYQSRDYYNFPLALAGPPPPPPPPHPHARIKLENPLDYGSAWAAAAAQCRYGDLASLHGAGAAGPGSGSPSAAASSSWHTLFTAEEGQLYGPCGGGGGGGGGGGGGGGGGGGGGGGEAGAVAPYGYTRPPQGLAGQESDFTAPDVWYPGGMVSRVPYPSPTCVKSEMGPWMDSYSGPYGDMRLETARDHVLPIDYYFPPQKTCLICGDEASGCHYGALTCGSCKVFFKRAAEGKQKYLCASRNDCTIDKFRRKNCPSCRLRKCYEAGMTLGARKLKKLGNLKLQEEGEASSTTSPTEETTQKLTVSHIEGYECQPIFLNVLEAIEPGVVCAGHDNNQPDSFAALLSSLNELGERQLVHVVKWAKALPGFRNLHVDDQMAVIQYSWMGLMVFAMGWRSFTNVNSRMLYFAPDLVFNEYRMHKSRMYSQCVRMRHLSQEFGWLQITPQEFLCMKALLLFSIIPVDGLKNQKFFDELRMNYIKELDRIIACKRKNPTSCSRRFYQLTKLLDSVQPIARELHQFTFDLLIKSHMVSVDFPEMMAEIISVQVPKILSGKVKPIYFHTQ
Summary of the method: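 Test compounds at 15 concentrations were incubated for 16hr with MDA-kb2 reporter cells in presence of 3.0uM nilutamide (final). Signal: ONE-Glo luciferase luminescence.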

[9] = qHTS assay to identify small molecule antagonists of the estrogen receptor beta (ER-beta) signaling pathway - cell viability counter screen (AID 1259382); settings: ER-beta-UAS-bla HEK293T viability, CellTiter-Glo luminescence, 16 h; series mostly up to 92.4 µM; also: nearly all actives have a fitted effect of over 55% in size; also: potency is read from the fitted curve at half-maximal effect
Summary of the method: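 In this multiplexed counter screen, cells were seeded at 2,000 per well in medium with 2% charcoal-stripped FBS and incubated 6 hr before compound and 1nM final E2 were added. Sixteen hours later, ATP-based luminescence reported viability.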

[10] = qHTS assay to identify small molecule agonists or antagonists of the thyroid stimulating hormone receptor (TSHR) signaling pathway - wild type cell line counter screen (AID 1259384; calls by dose curve); settings: HEK293 wild type, cAMP HTRF counter-screen, stronger effect = higher value; series mostly up to 92.4 µM
Summary of the method: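 Wild-type Hek293 cells, 800/well, 18 h at 37C, then compound with Ro20-1724 for 30 min RT. cAMP by HTRF (cAMP-d2/anti-cAMP cryptate), 1 h RT, fluorescence read. 15 concentrations, triplicates.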

[11] = target: Thyrotropin receptor (Homo sapiens) (UniProt P16473); assay: qHTS assay to identify small molecule antagonists of the thyroid stimulating hormone receptor (TSHR) signaling pathway (AID 1259385; calls by dose curve; also: nearly all actives have a fitted effect of over 20% in size); settings: TSHR-HEK293 cAMP HTRF, TSH-stimulated antagonist mode; series mostly up to 92.4 µM
Sequence of Thyrotropin receptor (Homo sapiens) (P16473 whole entry, looked up): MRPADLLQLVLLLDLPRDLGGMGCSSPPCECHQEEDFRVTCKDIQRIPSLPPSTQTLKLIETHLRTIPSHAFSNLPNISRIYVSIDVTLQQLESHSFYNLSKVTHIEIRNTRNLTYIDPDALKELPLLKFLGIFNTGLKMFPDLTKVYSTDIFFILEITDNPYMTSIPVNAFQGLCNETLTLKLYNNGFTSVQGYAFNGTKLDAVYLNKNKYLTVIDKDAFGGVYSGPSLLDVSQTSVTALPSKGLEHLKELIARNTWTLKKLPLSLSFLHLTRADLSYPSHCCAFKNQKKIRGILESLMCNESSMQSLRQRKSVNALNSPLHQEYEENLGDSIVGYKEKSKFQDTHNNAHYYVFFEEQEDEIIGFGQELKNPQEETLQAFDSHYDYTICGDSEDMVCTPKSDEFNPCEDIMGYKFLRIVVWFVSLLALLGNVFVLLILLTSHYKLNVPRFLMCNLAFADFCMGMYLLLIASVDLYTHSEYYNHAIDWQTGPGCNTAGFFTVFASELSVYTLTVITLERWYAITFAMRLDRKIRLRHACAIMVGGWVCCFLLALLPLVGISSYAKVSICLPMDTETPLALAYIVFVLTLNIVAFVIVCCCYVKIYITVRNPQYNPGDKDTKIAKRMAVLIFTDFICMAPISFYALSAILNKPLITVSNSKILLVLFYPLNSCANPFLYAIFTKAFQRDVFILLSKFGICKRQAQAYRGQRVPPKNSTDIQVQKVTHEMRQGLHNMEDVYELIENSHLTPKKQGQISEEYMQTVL
Summary of the method: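 TSHR-HEK293 cells (800/well) plated 18 h, then compounds with Ro20-1724 and TSH at 1.5 ng/mL final, 30 min at room temperature. cAMP quantified by HTRF (cAMP-d2/anti-cAMP-cryptate, 1 h); 15 concentrations in triplicate.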

[12] = qHTS assay to identify small molecule agonists of the estrogen receptor alpha (ER-alpha) signaling pathway in the presence of an antagonist - cell viability counter screen (AID 1259386); settings: VM7Luc4E2 viability, CellTiter-Fluor fluorescence, 22 h; series mostly up to 92.4 µM;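 also: cells exposed to compounds for 22 h at 37 °C before the viability read; nearly all actives have a fitted effect of over 30% in size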
Summary of the method: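 Viability counter screen using VM7Luc4E2 (full-length ER-alpha, four ERE-luciferase). The cells were treated with compounds alongside ICI-182,780 10.0nM for 22hr, and live-cell protease fluorescence was quantified with CellTiter-Fluor.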

[13] = target: Estrogen receptor beta (Homo sapiens) (UniProt Q92731); assay: qHTS assay to identify small molecule agonists of the estrogen receptor beta (ER-beta) signaling pathway (AID 1259377; active = well fitted activation curve with a large enough effect in the signal ratio in the repeat runs, not every such curve was filed as active; the % refers to the signal ratio; also: potency is read from the fitted curve at half-maximal effect); settings: ER-beta-UAS-bla HEK293T, beta-lactamase FRET ratio, 16 h; series mostly up to 92.4 µM
Sequence of Estrogen receptor beta (Homo sapiens) (Q92731 whole entry, looked up): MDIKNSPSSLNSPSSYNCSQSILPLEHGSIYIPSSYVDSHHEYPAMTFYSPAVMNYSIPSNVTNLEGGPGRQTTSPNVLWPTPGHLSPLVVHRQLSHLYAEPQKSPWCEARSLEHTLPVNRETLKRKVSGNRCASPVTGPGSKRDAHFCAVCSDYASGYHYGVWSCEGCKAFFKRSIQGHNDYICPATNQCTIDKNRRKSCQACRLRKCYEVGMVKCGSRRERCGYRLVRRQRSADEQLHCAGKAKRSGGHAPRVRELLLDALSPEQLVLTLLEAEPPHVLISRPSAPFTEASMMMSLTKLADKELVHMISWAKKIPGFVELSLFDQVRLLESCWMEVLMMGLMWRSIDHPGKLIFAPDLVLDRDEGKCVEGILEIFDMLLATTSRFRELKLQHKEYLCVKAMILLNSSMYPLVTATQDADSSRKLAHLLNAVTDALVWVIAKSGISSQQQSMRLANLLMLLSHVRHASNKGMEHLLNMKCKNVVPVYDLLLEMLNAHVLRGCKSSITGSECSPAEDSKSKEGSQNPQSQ
Summary of the method: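 Measured by fluorescence intensity from a B/G FRET beta-lactamase substrate (2 h, room temperature) in ER-beta-UAS-bla HEK293T cells treated with DMSO-dissolved compounds for 16 hr at 37C and 5% CO2.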

[14] = qHTS assay to identify small molecule agonists of the estrogen receptor beta (ER-beta) signaling pathway - cell viability counter screen (AID 1259380); settings: ER-beta-bla HEK293T viability, CellTiter-Glo luminescence, 16 h; series mostly up to 92.4 µM; also: nearly all actives have a fitted effect of over 30% in size; also: potency is read from the fitted curve at half-maximal effect
Summary of the method: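 CellTiter-Glo read, 30 min RT, same wells as bla assay; cells ER-beta-UAS-bla HEK293T; 16 hr compound, 37C; medium 2% charcoal-stripped FBS.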

[15] = target: Estrogen receptor (Homo sapiens) (UniProt P03372); assay: qHTS assay to identify small molecule antagonists of the estrogen receptor alpha (ER-alpha) signaling pathway using the BG1 cell line in the presence of 0.1 nM 17-beta-estradiol (AID 1259244); settings: VM7Luc4E2 (BG1) ERE-luciferase, antagonist mode, 0.1 nM E2, 22 h; series mostly up to 92.4 µM; also: nearly all actives have a fitted effect of over 50% in size
Sequence of Estrogen receptor (Homo sapiens) (P03372 whole entry, looked up): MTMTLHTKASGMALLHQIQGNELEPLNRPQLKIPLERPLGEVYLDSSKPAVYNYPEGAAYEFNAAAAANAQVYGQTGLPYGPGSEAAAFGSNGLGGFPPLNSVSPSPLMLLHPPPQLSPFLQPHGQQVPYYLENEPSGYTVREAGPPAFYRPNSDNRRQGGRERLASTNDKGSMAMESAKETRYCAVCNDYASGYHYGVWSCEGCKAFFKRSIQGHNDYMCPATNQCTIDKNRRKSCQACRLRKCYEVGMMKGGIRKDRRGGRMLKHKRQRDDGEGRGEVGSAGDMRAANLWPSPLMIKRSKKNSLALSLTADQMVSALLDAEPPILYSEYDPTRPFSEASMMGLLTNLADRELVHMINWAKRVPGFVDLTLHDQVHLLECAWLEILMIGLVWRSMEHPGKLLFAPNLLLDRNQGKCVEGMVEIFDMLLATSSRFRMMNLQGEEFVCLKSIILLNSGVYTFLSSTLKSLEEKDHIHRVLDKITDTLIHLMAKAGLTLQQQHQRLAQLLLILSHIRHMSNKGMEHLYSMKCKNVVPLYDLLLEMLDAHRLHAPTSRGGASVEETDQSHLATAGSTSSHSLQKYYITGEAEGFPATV
Summary of the method: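 Estradiol at 0.1 nM (final) stimulates the endogenous ER-alpha of VM7Luc4E2 cells carrying an ERE-driven luciferase; compounds are co-incubated 22 h at 37C and luciferase output quantified by luminescence.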

[16] = qHTS assay to identify small molecule antagonists of the sonic hedgehog signaling (Shh) pathway (AID 1259369; calls by dose curve; also: nearly all actives have a fitted effect of over 45% in size; also: potency is read from the fitted curve at half-maximal effect); settings: NIH/3T3 Gli1-Luc reporter, Shh antagonist, luminescence 24 h; series mostly up to 92.4 µM
Summary of the method: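 For antagonist detection, the reporter line received test compounds together with conditioned medium, incubated 24hr at 37 C, 5% CO2, then luminescence was recorded following 30min room-temperature luciferase reagent incubation.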

[17] = target: Estrogen receptor (Homo sapiens) (UniProt P03372); assay: qHTS assay to identify small molecule agonists of the estrogen receptor alpha (ER-alpha) signaling pathway in the presence of an antagonist (AID 1259383; calls by dose curve; also: top concentration of the series differs between compounds; nearly all actives have a fitted effect of over 15% in size); settings: VM7Luc4E2 cells, ERE-luciferase, +ICI-182,780, 22 h; series mostly up to 92.4 µM
Summary of the method: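 Stably transfected VM7Luc4E2 reporter cells, kept 5 days in charcoal-stripped serum, received ICI-182,780 at 10.0nM final before compound addition. Following 22hr incubation at 37C and 5% CO2, luciferase signal was read by luminescence.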

[18] = qHTS assay to identify small molecule agonists of the sonic hedgehog signaling (Shh) pathway - cell viability counter screen (AID 1259366); settings: NIH/3T3 Gli1-Luc viability, CellTiter-Fluor, 24 h; series mostly up to 92.4 µM; also: nearly all actives have a fitted effect of over 50% in size; also: potency is read from the fitted curve at half-maximal effect
Summary of the method: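 Stable Gli1-Luc NIH/3T3 clone, 2,000 cells/well. Compound exposure 24hr at 37C. Read-out: CellTiter-Fluor fluorescence.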

[19] = target: Estrogen receptor beta (Homo sapiens) (UniProt Q92731); assay: qHTS assay to identify small molecule antagonists of the estrogen receptor beta (ER-beta) signaling pathway (AID 1259378; active = well fitted inhibition curve with a large enough effect in the signal ratio in the repeat runs, not every such curve was filed as active; the % refers to the signal ratio); settings: ER-beta-UAS-bla HEK293T, beta-lactamase FRET ratio, 16 h; series mostly up to 92.4 µM
Summary of the method: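 ER-beta-UAS-bla HEK293T cells in 2% charcoal-stripped FBS medium treated with compound plus 1nM final 17-beta-estradiol for 16 hr at 37C. Beta-lactamase reporter read by FRET substrate fluorescence after 2 hours at room temperature.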

[20] = target: Progesterone receptor (Homo sapiens) (UniProt P06401); assay: qHTS assay to identify small molecule agonists of the progesterone receptor (PR) signaling pathway (AID 1346784; calls by dose curve; also: nearly all actives have a fitted effect of over 30% in size); settings: PR-UAS-bla HEK293T, beta-lactamase FRET ratio, 16 h; series mostly up to 92.4 µM
Sequence of Progesterone receptor (Homo sapiens) (P06401 whole entry, looked up): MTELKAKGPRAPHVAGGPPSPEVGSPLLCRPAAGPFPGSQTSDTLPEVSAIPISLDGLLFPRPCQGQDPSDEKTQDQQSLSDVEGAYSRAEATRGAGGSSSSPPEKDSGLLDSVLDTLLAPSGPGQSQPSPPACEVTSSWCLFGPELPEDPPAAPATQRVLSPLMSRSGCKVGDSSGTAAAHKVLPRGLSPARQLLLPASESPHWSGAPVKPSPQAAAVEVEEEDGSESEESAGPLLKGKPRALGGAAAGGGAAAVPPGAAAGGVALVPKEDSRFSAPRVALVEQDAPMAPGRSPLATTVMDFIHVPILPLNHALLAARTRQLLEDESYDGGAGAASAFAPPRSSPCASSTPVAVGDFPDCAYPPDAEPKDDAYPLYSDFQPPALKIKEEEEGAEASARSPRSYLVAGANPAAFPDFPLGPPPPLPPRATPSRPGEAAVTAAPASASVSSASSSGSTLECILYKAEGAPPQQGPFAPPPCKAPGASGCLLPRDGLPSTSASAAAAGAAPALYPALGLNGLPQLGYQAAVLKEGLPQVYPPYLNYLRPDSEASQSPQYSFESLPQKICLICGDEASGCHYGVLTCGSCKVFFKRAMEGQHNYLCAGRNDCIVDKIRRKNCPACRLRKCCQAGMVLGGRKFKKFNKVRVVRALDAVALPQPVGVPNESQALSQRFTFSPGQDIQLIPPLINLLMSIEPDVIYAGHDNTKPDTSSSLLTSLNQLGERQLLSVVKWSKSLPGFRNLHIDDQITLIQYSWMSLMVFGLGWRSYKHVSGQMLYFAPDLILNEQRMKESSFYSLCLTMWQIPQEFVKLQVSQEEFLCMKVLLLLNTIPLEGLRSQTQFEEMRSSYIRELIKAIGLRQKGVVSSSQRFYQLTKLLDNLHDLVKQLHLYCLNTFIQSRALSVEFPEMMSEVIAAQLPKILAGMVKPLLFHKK
Summary of the method: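 The screen uses PR-UAS-bla HEK 293T cells in charcoal-stripped serum (2%). Compounds are applied for 16 hr at 37C after a 6 hr pre-incubation, and reporter activity is detected with a FRET beta-lactamase substrate after 2 hr at room temperature.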

Measured: Potency

CN1CC[C@]23c4c5ccc(O)c4O[C@H]2[C@@H](O)C=C[C@H]3[C@H]1C5
not listed: [13] | [14] | [15] | [16] | [17] | [18] | [19] | [20]
inactive: all other assays above

C[C@]12CC[C@H]3[C@@H](CCC4=CC(=O)CC[C@@H]43)[C@@H]1CC[C@@H]2OC(=O)CCc1ccccc1
active: [13] 3.35 µM
not listed: [8] | [9] | [15] | [16] | [17] | [18] | [19] | [20]
inactive: all other assays above

CCC(C)(C)O
inactive: [1] | [15] | [3] | [6] | [16] | [7] | [9] | [17] | [10] | [12]

Clc1ccc2ccccc2c1
not listed: [2] | [4]
inactive: all other assays above

COc1cc(CC(C)N)c(OC)cc1Br (stereo not drawn)
active: [16] 15.9 µM | [14] 63.2 µM
not listed: [2] | [4] | [8] | [9] | [13] | [18] | [19]
inactive: all other assays above

CC(C)(C)CC(C)(C)c1ccc(O)cc1
active: [16] 15.4 µM | [14] 30.6 µM and 33.5 µM | [9] 57.7 µM and 33.5 µM
48.6 µM (active) and inactive: [18]
61.1 µM (active) and inactive: [4]
not listed: [5] | [6] | [13] | [15] | [17] | [19]
inactive: all other assays above

C=CCOCC1CO1 (stereo not drawn)
not listed: [2] | [8] | [13] | [18] | [19]
inactive: all other assays above

O=C(NC(=O)c1cc(F)c(F)cc1Cl)Nc1cc(F)ccc1N1CCC(C(=O)O)CC1
not listed: [2] | [4] | [8] | [13] | [16] | [18] | [19] | [20]
inactive: all other assays above

COc1ccccc1N1CCNCC1
not listed: [8] | [14] | [15] | [17] | [18]
inactive: all other assays above

CCCCCl
not listed: [8] | [13] | [15] | [17] | [18] | [19] | [20]
inactive: all other assays above

Oc1cccc(Cl)c1
not listed: [2] | [5] | [8] | [9] | [11] | [13] | [19]
inactive: all other assays above

Clc1ccccc1
inactive: [1] | [15] | [3] | [6] | [7] | [9] | [17] | [10] | [12] | [20]
active: [5] 26.9 µM | [16] 0.479 µM

O=C(O)c1ccc(=O)[nH]c1
not listed: [2] | [9] | [13] | [18] | [19] | [20]
inactive: all other assays above
